# Data reported in PubChem BioAssay (Tox21).
# Values joined by “and” are separate entries in the source; they are usually repeats but may differ in a detail not shown here. Equal entries are not always repeated. Results filed as inconclusive are left out. Entries that show only a call come without a potency. More than one record can exist for a structure, and the calls need not agree. Active and inactive are the calls of the source. Unless noted, calls come from the whole dose curve.
# Assays:
# [1] = Nuclear factor erythroid 2-related factor 2/antioxidant responsive element (Nrf2/ARE) small molecule agonists: qHTS cell viability counter screen in human keratinocytes (AID 1919968; active = well fitted curve in the direction sought with a large enough effect in the repeat runs; an effect the other way counts as inactive or inconclusive; note: nearly all actives have a fitted effect of over 55% in size; note: potency is the fitted concentration of half-maximal effect)
# How it was run: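 In human HaCaT keratinocytes stably expressing an ARE-driven luciferase, compound exposure lasted 23 h at 37 C under 5% CO2. Viable cells are quantified with a protease-based fluorogenic reagent (CellTiter-Fluor) read 1 h after addition.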
# [2] = Nuclear factor erythroid 2-related factor 2/antioxidant responsive element (Nrf2/ARE) small molecule agonists: luciferase reporter gene qHTS assay in human keratinocytes (AID 1919969); note: nearly all actives have a fitted effect of over 35% in size; note: potency is the fitted concentration of half-maximal effect
# [3] = molecular target: Gonadotropin-releasing hormone receptor (Homo sapiens) (UniProt P30968); assay: Human gonadotropin-releasing hormone receptor (GnRHR) small molecule agonists, calcium flux assay in GnRHR-HEK293 cells (AID 1920063); note: nearly all actives have a fitted effect of over 35% in size
# How it was run: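 Intracellular calcium rise is the read-out: engineered human GnRHR HEK293 cells, dye-loaded, are exposed to DMSO-dissolved compounds and fluorescence at Ex/Em 480/540 is tracked for 3 min.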
# [4] = molecular target: KiSS-1 receptor (Homo sapiens) (UniProt Q969F8); assay: Human kisspeptin (KISS1R) small molecule agonists, calcium flux assay in KISS1R-HEK293 cells (AID 1920064; active = well fitted curve in the direction sought with a large enough effect in the repeat runs; an effect the other way counts as inactive or inconclusive)
# How it was run: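 Concentration-response testing used 15 concentrations in triplicate on human KISS1R-expressing HEK293 cells. Calcium-dependent fluorescence (Ex/Em 480/540) was followed kinetically for 3 min after compound transfer.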
# [5] = G protein-coupled receptor (GPCR) small molecule agonists, calcium flux assay: HEK293 wild type cell line counter screen (AID 1920065)
# How it was run: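 Fluorescence intensity signals activation. After overnight (18 h) culture and a 1 h calcium dye load at 37 C, compounds are added by pin tool and the plate read at 480/540 nm for 3 min in 1 s steps.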
# [6] = p53 small molecule agonists, cell-based qHTS assay with human liver microsomes (AID 1963577);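 note: p53 response element beta-lactamase reporter cells with liver microsomes plus NADPH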
# How it was run: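 In this qHTS, p53 response-element beta-lactamase cells receive test compound together with a microsome/NADPH activating system (0.5 mg/mL final each) and are incubated 16 h at 37 C before LiveBLAzer fluorescence detection.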
# [7] = p53 small molecule agonists, cell-based qHTS assay with rat liver microsomes (AID 1963578)
# How it was run: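 Agonist mode in p53RE-bla reporter cells, with compounds co-incubated 16 h at 37 C alongside 0.5 mg/mL rat liver microsomes and 0.5 mg/mL NADPH (final), followed by a 2 h LiveBLAzer detection step.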
# [8] = p53 small molecule agonists, cell-based qHTS assay with human liver microsomes: qHTS cell viability counter screen (AID 1963579); note: nearly all actives have a fitted effect of over 45% in size
# How it was run: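 Metabolically activated exposure: compounds, human liver microsomes and NADPH (0.5 mg/mL final apiece) were added to p53RE-bla cells seeded 5 h earlier, left 16 h at 37 C, and then assessed for viability by CellTiter-Glo luminescence.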
# [9] = p53 small molecule agonists, cell-based qHTS assay with rat liver microsomes: qHTS cell viability counter screen (AID 1963580); note: nearly all actives have a fitted effect of over 45% in size; note: potency is the fitted concentration of half-maximal effect
# How it was run: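 Counter screen for cytotoxicity under metabolic activation: rat liver microsomes and NADPH, 0.5 mg/mL final each, added with compounds to p53RE-bla HCT-116 cells; 16 h at 37 C, then ATP luminescence read.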
# [10] = p53 small molecule agonists, cell-based qHTS assay: qHTS cell viability counter screen (AID 1963581); note: nearly all actives have a fitted effect of over 45% in size
# How it was run: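 Luminescence from CellTiter-Glo, reflecting ATP content, serves as the cytotoxicity measure; it is taken after the 2 h reporter substrate step in HCT-116 p53RE-bla cells dosed for 16 h at 37 C.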
# [11] = p53 small molecule agonists, cell-based qHTS assay (AID 1963582; active = well fitted activation curve with a large enough effect in the signal ratio in the repeat runs, not every such curve was filed as active; the % refers to the signal ratio)
# How it was run: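 After plating, p53RE-bla cells sat 5 h in the incubator; compounds or DMSO vehicle were pinned in; a 16 h incubation at 37 C followed; FRET substrate was added and, 2 h later at RT, fluorescence was measured.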
# [12] = molecular target: 5-hydroxytryptamine receptor 2A (Homo sapiens) (UniProt P28223); assay: 5-hydroxytryptamine receptor 2A (HTR2A) small molecule antagonists, cell-based qHTS assay (AID 1963586); note: nearly all actives have a fitted effect of over 45% in size
# How it was run: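 CHO cells stably expressing human HTR2A were plated for 18 h at 37 C, then loaded with calcium dye for 1 h. Compounds were preincubated 5 min at room temperature before DOI (4 nM solution) was added. Kinetic fluorescence was read for 3 min.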
# [13] = molecular target: 5-hydroxytryptamine receptor 2A (Homo sapiens) (UniProt P28223); assay: 5-hydroxytryptamine receptor 2A (HTR2A) small molecule agonists, cell-based qHTS assay (AID 1963587); note: nearly all actives have a fitted effect of over 30% in size
# How it was run: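 HTR2A-CHO cells, plated 18 h at 37 C/5% CO2, dye-loaded 1 h at 37 C; compounds in DMSO added by pin tool (agonist mode). Intracellular calcium flux read as kinetic fluorescence on FDSS over 2 min at 1 s intervals.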
# [14] = molecular target: Muscarinic acetylcholine receptor M1 (Homo sapiens) (UniProt P11229); assay: Cholinergic receptor muscarinic 1 (CHRM1) small molecule agonists, cell-based qHTS assay (AID 1963589); note: nearly all actives have a fitted effect of over 35% in size
# How it was run: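 Fluorescent calcium dye reports M1 activation in stably transfected CHO cells. Compounds, 15 concentrations, added after 1 h dye loading at 37 C; kinetic reading at 1 sec intervals.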
# [15] = cAMP Responsive Elements (CRE) small molecule agonists, cell-based qHTS assay (AID 1963590)
# How it was run: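 Compound exposure lasted 3 h at 37 C/5% CO2 in CRE-bla HEK 293T cells grown in assay medium with 10% dialyzed FBS and 25 mM HEPES. Reporter signal came from LiveBLAzer B/G FRET substrate, 2 h, room temperature.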
# [16] = cAMP Responsive Elements (CRE) small molecule antagonists, cell-based qHTS assay (AID 1963591; active = well fitted inhibition curve with a large enough effect in the signal ratio in the repeat runs, not every such curve was filed as active; the % refers to the signal ratio)
# How it was run: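 Stimulation used NKH477 at a final 0.25 uM for 3 h in compound-treated CRE-bla HEK293T cells, seeded 18 h beforehand. Reporter activity was measured with LiveBLAzer B/G FRET substrate after 2 h at room temperature.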
# [17] = molecular target: Beta-2 adrenergic receptor (Homo sapiens) (UniProt P07550); assay: Adrenergic beta2 receptor (ADRB2) small molecule antagonists, cell-based qHTS assay (AID 1963592); note: series mostly up to about 92 µM; nearly all actives have a fitted effect of over 50% in size
# How it was run: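 Assay format: CHO-ADRB2 cells, 18-20hr seeding at 37C/5% CO2, then compound plus 1nM isoproterenol agonist mix for 0.5hr RT. Homogeneous time-resolved fluorescence cAMP detection after 1hr, expressed as 665/615 nm ratio.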
# [18] = molecular target: D(2) dopamine receptor (Homo sapiens) (UniProt P14416); assay: Dopamine D2 receptor (DRD2) small molecule agonists, cell-based qHTS assay (AID 1963594); note: nearly all actives have a fitted effect of over 35% in size
# How it was run: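 HEK293 cells stably expressing DRD2 were cultured 24 h at 37 C, then given Ro20-1724 (0.1 mM final) and compounds for 10 min at room temperature. NKH477 (200nM) was then added for 30 min. cAMP was read by HTRF.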
# [19] = molecular target: D(2) dopamine receptor (Homo sapiens) (UniProt P14416); assay: Dopamine D2 receptor (DRD2) small molecule antagonists, cell-based qHTS assay (AID 1963595; active = well fitted inhibition curve with a large enough effect in the signal ratio in the repeat runs, with a control signal flat; the % refers to the signal ratio)
# How it was run: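 Antagonism was scored as restored cAMP in HEK293-DRD2 cells. These cells were stimulated with 200 nM NKH477 and 12 nM quinpirole for 30 min at room temperature, in the presence of 0.1 mM Ro20-1724.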
# [20] = molecular target: Muscarinic acetylcholine receptor M1 (Homo sapiens) (UniProt P11229); assay: Cholinergic receptor muscarinic 1 (CHRM1) small molecule antagonists, cell-based qHTS assay (AID 1963588); note: nearly all actives have a fitted effect of over 40% in size
# How it was run: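 Compounds were tested at 15 concentrations in three independent runs. Dye-loaded CHRM1-CHO cells were exposed 5 min at room temperature before stimulation by acetylcholine added at 50nM. Intracellular calcium was read kinetically on FDSS for 3 min.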
# Chain of Muscarinic acetylcholine receptor M1 (Homo sapiens) (P11229 whole entry, looked up): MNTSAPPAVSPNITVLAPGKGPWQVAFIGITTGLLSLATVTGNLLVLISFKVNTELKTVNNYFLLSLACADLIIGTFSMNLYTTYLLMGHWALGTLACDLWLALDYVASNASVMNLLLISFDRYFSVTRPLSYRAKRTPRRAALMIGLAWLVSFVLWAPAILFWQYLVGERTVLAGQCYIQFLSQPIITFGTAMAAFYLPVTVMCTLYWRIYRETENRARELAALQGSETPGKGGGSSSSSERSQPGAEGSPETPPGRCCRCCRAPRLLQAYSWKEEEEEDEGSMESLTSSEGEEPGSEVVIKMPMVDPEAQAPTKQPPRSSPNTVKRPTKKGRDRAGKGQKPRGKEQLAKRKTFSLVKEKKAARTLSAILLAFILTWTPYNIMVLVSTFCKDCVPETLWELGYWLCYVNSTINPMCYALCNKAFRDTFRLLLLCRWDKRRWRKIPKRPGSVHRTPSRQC
# Chain of Gonadotropin-releasing hormone receptor (Homo sapiens) (P30968 whole entry, looked up): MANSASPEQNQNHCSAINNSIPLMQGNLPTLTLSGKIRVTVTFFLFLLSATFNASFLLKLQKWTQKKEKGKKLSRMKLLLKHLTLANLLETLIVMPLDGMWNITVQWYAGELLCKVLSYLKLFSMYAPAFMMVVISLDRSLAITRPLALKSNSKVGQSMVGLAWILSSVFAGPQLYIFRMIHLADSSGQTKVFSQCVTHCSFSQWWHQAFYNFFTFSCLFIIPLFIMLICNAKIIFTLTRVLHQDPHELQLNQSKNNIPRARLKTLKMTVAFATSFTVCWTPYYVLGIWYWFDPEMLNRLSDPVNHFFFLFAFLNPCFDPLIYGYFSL
# Chain of 5-hydroxytryptamine receptor 2A (Homo sapiens) (P28223 whole entry, looked up): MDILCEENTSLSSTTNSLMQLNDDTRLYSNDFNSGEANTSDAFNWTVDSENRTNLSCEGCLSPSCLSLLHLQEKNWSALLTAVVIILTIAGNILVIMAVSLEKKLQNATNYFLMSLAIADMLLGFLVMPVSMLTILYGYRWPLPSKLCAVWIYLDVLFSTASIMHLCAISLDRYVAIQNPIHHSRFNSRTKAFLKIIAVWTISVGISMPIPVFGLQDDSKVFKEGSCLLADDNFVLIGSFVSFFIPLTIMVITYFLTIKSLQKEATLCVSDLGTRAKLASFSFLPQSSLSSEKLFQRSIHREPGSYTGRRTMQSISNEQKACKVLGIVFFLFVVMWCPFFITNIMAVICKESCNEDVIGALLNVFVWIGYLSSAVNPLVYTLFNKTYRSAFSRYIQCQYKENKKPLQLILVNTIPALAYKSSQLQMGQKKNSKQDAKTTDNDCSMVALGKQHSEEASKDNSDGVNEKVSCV
# Chain of Beta-2 adrenergic receptor (Homo sapiens) (P07550 whole entry, looked up): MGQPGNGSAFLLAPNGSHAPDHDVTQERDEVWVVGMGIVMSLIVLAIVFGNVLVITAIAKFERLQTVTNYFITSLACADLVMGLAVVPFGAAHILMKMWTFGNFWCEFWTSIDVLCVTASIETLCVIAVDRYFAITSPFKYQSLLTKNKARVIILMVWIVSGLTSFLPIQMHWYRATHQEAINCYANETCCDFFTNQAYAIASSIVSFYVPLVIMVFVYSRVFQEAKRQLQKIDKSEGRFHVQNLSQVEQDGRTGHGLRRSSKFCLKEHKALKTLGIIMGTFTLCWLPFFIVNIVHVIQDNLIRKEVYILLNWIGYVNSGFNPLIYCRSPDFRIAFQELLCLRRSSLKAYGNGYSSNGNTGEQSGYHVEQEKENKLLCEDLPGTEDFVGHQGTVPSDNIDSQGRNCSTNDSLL
# Chain of KiSS-1 receptor (Homo sapiens) (Q969F8 whole entry, looked up): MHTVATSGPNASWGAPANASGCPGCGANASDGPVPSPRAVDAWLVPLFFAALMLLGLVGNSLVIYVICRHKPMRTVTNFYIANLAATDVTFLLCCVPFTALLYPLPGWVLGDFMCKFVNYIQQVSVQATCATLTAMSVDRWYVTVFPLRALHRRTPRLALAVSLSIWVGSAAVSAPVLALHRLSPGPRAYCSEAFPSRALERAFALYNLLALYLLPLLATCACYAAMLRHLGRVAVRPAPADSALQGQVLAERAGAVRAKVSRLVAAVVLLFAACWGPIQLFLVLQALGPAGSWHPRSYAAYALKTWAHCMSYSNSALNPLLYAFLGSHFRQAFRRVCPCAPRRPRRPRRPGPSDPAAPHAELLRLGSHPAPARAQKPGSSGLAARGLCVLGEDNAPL
# Chain of D(2) dopamine receptor (Homo sapiens) (P14416 whole entry, looked up): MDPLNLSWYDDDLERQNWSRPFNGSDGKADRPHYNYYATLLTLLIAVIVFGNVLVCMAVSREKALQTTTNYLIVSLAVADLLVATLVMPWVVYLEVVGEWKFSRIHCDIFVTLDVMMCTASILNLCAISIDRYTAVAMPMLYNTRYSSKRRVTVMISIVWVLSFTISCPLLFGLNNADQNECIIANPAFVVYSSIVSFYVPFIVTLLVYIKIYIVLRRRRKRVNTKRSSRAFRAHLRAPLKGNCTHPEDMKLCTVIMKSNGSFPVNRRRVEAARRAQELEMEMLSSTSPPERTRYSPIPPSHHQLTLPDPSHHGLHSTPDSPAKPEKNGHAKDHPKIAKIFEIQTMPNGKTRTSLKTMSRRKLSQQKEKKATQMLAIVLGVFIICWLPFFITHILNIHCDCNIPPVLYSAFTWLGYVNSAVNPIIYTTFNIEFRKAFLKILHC
SMILES,Potency [1],Potency [2],Potency [3],Potency [4],Potency [5],Potency [6],Potency [7],Potency [8],Potency [9],Potency [10],Potency [11],Potency [12],Potency [13],Potency [14],Potency [15],Potency [16],Potency [17],Potency [18],Potency [19],Potency [20]
Cc1ccccc1[N+](=O)[O-],inactive,inactive,inactive,inactive,inactive,inactive,inactive,inactive,inactive,inactive,inactive,inactive,inactive,inactive,inactive,inactive,inactive,inactive,inactive,
CC1OC(C)OC(C)O1 (configuration not stated),inactive,inactive,inactive,inactive,inactive,inactive,inactive,inactive,inactive,inactive,inactive,inactive,,inactive,inactive,inactive,inactive,inactive,inactive,inactive
CN1CSC(=S)N(C)C1,2.72 µM (active),1.21 µM (active) and 2.43 µM (active),inactive,inactive,inactive,inactive,inactive,inactive,20.3 µM (active),inactive,inactive,inactive,inactive,inactive,inactive,,inactive,inactive,inactive,
N#Cc1ccccn1,inactive,63.7 µM (active) and inactive,inactive,inactive,inactive,inactive,inactive,inactive,inactive,inactive,inactive,inactive,,inactive,inactive,inactive,inactive,inactive,inactive,inactive
O=C(NC(=O)c1ccccc1Cl)Nc1ccc(OC(F)(F)F)cc1,inactive,inactive,inactive,inactive,inactive,inactive,inactive,inactive,inactive,inactive,inactive,inactive,inactive,,inactive,inactive,,inactive,,inactive
Oc1ccccc1-c1ccccc1,inactive,62.6 µM (active) and inactive,inactive,inactive,inactive,inactive,inactive,inactive,inactive,inactive,inactive,inactive,inactive,inactive,inactive,inactive,inactive,,inactive,
COC(=O)c1c(C(F)F)nc(C(F)(F)F)c(C2=NCCS2)c1CC(C)C,inactive,inactive,inactive,inactive,inactive,inactive,inactive,inactive,inactive,inactive,inactive,inactive,inactive,inactive,inactive,inactive,inactive,inactive,inactive,
O=C(CBr)c1ccc(O)cc1,inactive,68.6 µM (active),inactive,inactive,inactive,inactive,inactive,inactive,inactive,inactive,inactive,inactive,inactive,inactive,inactive,inactive,inactive,inactive,,
